# High-throughput results (PubChem)
# CHT PAM: allosterically activates the human high affinity choline transporter. Q9GZV3. CHT-expressing cells, membrane potential dye, choline EC20; stronger effect = higher value; LV-AA mutant CHT in HEK293 cells. B-score at 10 µM. actives 0.49% (n = 310,000). AID 488977;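 active = initial fluorescence not abnormally high and integrated response B-score, plate-corrected, over 3 SD above library mean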
# CHT block: inhibitors of human choline transporter CHT; B-score at 10 µM; actives 0.86% (n = 310,000); CHT-expressing cells, membrane potential dye, choline response; stronger effect = lower value; Q9GZV3; AID 488975;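 active = B-score over 3 SD under the library average, and starting fluorescence ratio not unusually high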;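 note: choline stimulus applied at its EC90 after an EC20 pre-addition; B-score computed on integrated fluorescence ratio after choline addition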
# PKA-R2B activ: PKA-R2B complex activation; PKA-R2B holoenzyme dissociation, Cy5-IP20 fluorescence polarization; R2B truncated from residue 108, S112A mutant; 0% DMSO only, 100% 113 µM cGMP; AID 504700; activation, % at 11.4 µM; actives 0.079% (n = 340,000); P22694+P31323;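 active = activation above a cutoff set at the mean over all compounds plus 3 SD, cut at about 18% in these data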;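 note: higher means more holoenzyme dissociation and a rise in polarization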
# ANO1 block: blocks the mouse calcium-activated chloride channel TMEM16A; Q8BHY3; HEK293 TMEM16A/YFP iodide influx fluorescence, ionomycin; normalized B-score (activity score, 25-100; higher = stronger inhibition) at 10 µM; actives 1.2% (n = 310,000); AID 588511;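 active = ratio plate-corrected score three or more library SD toward inhibition, starting fluorescence score within five deviations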;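 note: score derived from kinetic fluorescence span divided by baseline fluorescence per well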
# Target sequence (Q8BHY3 whole entry, looked up): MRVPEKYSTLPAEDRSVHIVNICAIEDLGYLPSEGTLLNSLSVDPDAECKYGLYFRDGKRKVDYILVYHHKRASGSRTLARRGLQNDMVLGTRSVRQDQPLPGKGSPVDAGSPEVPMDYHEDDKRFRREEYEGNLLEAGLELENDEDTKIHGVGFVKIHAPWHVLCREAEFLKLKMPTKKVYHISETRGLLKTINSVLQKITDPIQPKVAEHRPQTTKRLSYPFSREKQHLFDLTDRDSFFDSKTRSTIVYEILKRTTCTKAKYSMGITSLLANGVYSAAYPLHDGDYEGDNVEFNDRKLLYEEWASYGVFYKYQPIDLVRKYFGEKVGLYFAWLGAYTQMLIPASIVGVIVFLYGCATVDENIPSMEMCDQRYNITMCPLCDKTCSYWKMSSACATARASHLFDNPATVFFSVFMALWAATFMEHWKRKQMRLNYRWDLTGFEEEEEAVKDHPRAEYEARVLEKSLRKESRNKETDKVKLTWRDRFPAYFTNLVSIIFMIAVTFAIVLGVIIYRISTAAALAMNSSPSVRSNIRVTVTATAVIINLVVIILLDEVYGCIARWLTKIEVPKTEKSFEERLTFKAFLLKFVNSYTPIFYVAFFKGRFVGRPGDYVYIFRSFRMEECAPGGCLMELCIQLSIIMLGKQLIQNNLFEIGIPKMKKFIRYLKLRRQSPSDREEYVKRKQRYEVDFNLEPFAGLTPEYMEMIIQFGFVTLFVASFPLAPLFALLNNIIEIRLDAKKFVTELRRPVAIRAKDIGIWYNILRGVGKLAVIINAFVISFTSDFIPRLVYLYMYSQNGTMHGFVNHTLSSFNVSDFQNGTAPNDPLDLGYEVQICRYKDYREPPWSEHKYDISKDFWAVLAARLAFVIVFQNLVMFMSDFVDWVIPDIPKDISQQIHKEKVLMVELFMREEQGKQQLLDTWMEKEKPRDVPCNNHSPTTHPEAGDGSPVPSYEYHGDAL
# PKA-R1A act: activators of PKA-R1A complex. actives 0.083% (n = 340,000). activation, % at 11.4 µM. P00514+P68181. PKA-R1A dissociation, Cy5-IP20 fluorescence polarization; scaled: DMSO 0%, 113 µM cGMP 100%;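 active = percent activation above the mean of all tested compounds plus 3 SD, cut at about 19% in these data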;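 note: higher means more PKAc released from R1A so a rise in polarization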
# TMEM16A act: mouse TMEM16A channel activation, primary screen; Q8BHY3; HEK293 TMEM16A/YFP-H148Q/I152L, iodide quench fluorescence; stronger effect = lower value; B-score at 10 µM; actives 0.3% (n = 340,000);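 active = fluorescence-ratio B-score plate-corrected deviation score at least 3 library SD below zero, with starting fluorescence score within 5 deviations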;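 note: channel opened by trigger with iodide after compound preincubation; score built on the fluorescence ratio of max minus min over baseline; more negative score means more quench and so TMEM16A activation or potentiation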
# CHT act confirm: human CHT activation, confirmatory screen; AID 504833; actives 91% (n = 2,500); shares compounds with CHT PAM; activation, % at 10 µM; CHT-expressing cells, membrane potential dye fluorescence (FDSS); % of choline EC20–EC90 response window; HEK293 expressing CHT LV-AA mutant; choline added at its EC20;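 active = primary screen active, with duplicate mean activation above negative control mean plus 3 SD, cut at about 11% in these data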
# HEK293 MP dye: activity in parental HEK293 cells lacking CHT; ratio readout change at 10 µM, hits read low; membrane potential dye fluorescence (FDSS); measured after EC20 choline addition; shares compounds with CHT PAM; actives 62% (n = 2,500); AID 623908;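 active = duplicate-averaged ratio beyond 3 SD from buffer wells, up or down, though filed actives are nearly all decreases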
# Numbers without * were called inactive; i = inactive; / = not tested or not shown. Most compounds without a hit are left out; they make up all but 2.5% or so of the library.
SMILES,CHT PAM,CHT block,PKA-R2B activ,ANO1 block,PKA-R1A act,TMEM16A act,CHT act confirm,HEK293 MP dye
CCCn1c(CC)nc([N+](=O)[O-])c1Sc1ccc(C)cc1,i,i,-3,i,-13,i,/,/
O=C(NCC(c1ccco1)N1CCc2ccccc2C1)c1cccc(F)c1 (configuration not stated),i,i,0,i,-7,i,11*,i
COc1ccc(OC)c(/C=N/N(CCC#N)C2=NS(=O)(=O)c3ccccc32)c1,i,i,0,i,-6,i,/,/
Cc1nn2c(NCCN(C)C)c3c(nc2c1-c1ccccc1)CCCC3,i,i,/,i,/,i,11*,-51*
COc1ccccc1OCC(O)Cn1c(=N)n(Cc2ccccc2)c2ccccc21 (configuration not stated),9.6*,i,2,i,-2,i,28*,i
CCOC(=O)c1c(-c2ccccc2)csc1NC(=O)CSc1nncs1,i,i,0,i,-2,i,28*,i
O=C(C[n+]1cc(-c2ccc(Br)cc2)n2c1CCCCC2)c1ccccc1,i,i,0,i,7,i,23*,i
Cc1ccccc1N=C/C=C1\N(C)c2ccccc2C1(C)C,i,i,-6,i,-5,i,/,/
CCN(CC)c1ccc(C=Nc2ccc(C)cc2)c(O)c1,i,i,-2,i,-7,i,/,/
COc1ccc(N2CCN(C(CNC(=O)OCc3ccccc3)c3ccco3)CC2)cc1 (configuration not stated),i,i,4,i,-8,i,/,/
CNC(=O)C1CCN(S(=O)(=O)c2c(C)noc2/C=C/c2ccc(OC)cc2)CC1,i,i,3,i,1,i,/,/
N#Cc1nc(COc2ccc(Cl)cc2Cl)oc1N1CCN(c2ccccc2)CC1,i,i,-5,i,-7,i,/,/
CC(C)Cc1nc(SCC(=O)N2CCCCC2)c2c(=O)n(C)c(=O)n(C)c2n1,i,i,-4,i,1,i,/,/
CCN1CCN(c2cc(C)c3cc(NC(=O)c4ccncc4)ccc3n2)CC1,i,i,0,i,0,i,43*,-26*
CCCCCCCCCn1c2c(c(=N)c3c1CCC3)CCC2,11*,i,-10,100*,8,i,82*,-61*
COC(=O)N1[C@H](C)C=C[C@]1(Cc1ccccc1)C(=O)O,i,i,-1,i,0,i,/,/
Cc1cccc(N=Cc2[nH]c3ccc(Br)c(Cl)c3c2O)c1,i,i,7,i,-5,i,12*,i
CC(C)CC(C)N1CCC(n2nccc2NC(=O)CCc2ccccc2)CC1 (configuration not stated),i,i,2,i,-6,i,32*,i
O=C(Nc1ccccc1)C(=O)c1c[nH]c2ccccc12,i,i,13,i,-3,i,/,/
Cc1nonc1-c1csc(N)n1,i,i,0,i,-7,i,/,/
O=C(c1ccco1)N1CCN(c2ncccn2)CC1,i,i,13,i,6,i,/,/
Fc1ccc(-c2nc3ccncc3[nH]2)cc1,7.9*,i,-1,i,-12,i,59*,-65*
O=C(Cn1cnc2c(nnn2Cc2ccccc2)c1=O)Nc1ccc2c(c1)OCCO2,i,i,-5,i,-1,i,/,/
CC(C)C(=O)Nc1ccc(S(=O)(=O)N2CCC(c3nc4ccccc4[nH]3)CC2)cc1,i,i,0,i,2,i,/,/
Cc1cc(C)n(-c2nc(SCCN(C)C)c3c4c(sc3n2)COC(C)(C)C4)n1,i,i,-2,i,-14,i,41*,-45*
SMILES,CHT PAM,CHT block,PKA-R2B activ,ANO1 block,PKA-R1A act,TMEM16A act,CHT act confirm,HEK293 MP dye
CCOC(=O)C1(CCOc2ccccc2)CCN(Cc2ccc3nonc3c2)CC1,6.4*,i,4,i,2,i,6,i
N#C/C(=C\c1cccnc1)C(=O)Nc1cccc(Cl)c1,i,i,-4,i,-3,i,/,/
O=C(Nc1ccc([N+](=O)[O-])cc1)c1cccc([N+](=O)[O-])c1,/,/,0,/,7,/,/,/
Cc1ccc2c(c1)nc(NCCCO)n2C,i,i,-12,i,-11,i,19*,-41*
Cc1cc(N2CCN(C(=O)Nc3ccc(F)cc3F)CC2)c2ccccc2n1,6.6*,i,4,i,-3,i,53*,-71*
Clc1ccc(COn2c(-c3ccccc3)nc3ccccc32)cc1,6.5*,i,11,i,-5,i,26*,i
O=C(Nc1ccccc1N1CCOCC1)c1cccc(S(=O)(=O)N2CCOCC2)c1,/,/,-5,/,-9,i,/,/
CCCCOc1ccc(CC2CCC(=O)NC2=O)cc1 (configuration not stated),i,i,3,i,-2,i,/,/
COc1c(C)cc(C(=O)C2CCCN(C(=O)c3cc(C4CC4)[nH]n3)C2)cc1C (configuration not stated),i,i,4,i,-7,i,/,/
Cc1cc(NCCCO)n2nc(-c3cccs3)cc2n1,8.1*,i,-5,i,0,i,62*,-56*
COc1ccc(CNC(=O)CCNS(=O)(=O)c2ccc(NC(C)=O)cc2)cc1OC,/,/,-14,/,-17,i,/,/
CCc1ccccc1NC(=O)c1ccc(-c2csc(C)n2)cc1,i,i,2,i,-8,i,7,i
CCOc1ccc(NS(=O)(=O)c2ccc3c(c2)n(C)c(=O)n3C)cc1,i,i,7,i,-17,i,/,/
Cc1n(Cc2ccccc2)c2cc([N+](=O)[O-])ccc2[n+]1Cc1ccccc1,8.3*,i,-4,i,-6,i,72*,-58*
C[n+]1ccc(/C=C/c2cccs2)cc1,i,i,2,i,-7,i,62*,-42*
